This passage reports composite z-score, composite Z-score and z-score results from PubChem BioAssay.

The target in one test is Albumin (Bos taurus) (UniProt P02769). The experiment in a line: bovine serum albumin binders on microarray, profiling panel, artefact control for SMM control protein annotation, biochemical, small-molecule microarray, Alexa647 label, 635/667 nm fluorescence (AID 1118).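 Note: score merges 667 nm emission intensity and signal-to-noise per printed compound spot.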 As to conditions: BSA-A647 binding, fluorescence 635 nm, higher = more signal.
Test [1] is described as follows: small-molecule microarray binders of probe aXIP, primary screen, biochemical, NeuroSMM set, 635/667 nm fluorescence (AID 1119).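 Note: probe is the protein aXip251-270 applied at 1 µg/mL to compound-printed slides; binding of probe to printed compounds measured as 667 nm fluorescence plus signal to noise.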 As to conditions: higher = more signal, called active from +8 up or from −8 down.
A short description of test [2]: small-molecule binders of probe aNOTCH3, primary screen, biochemical, small-molecule microarray, 635/667 nm fluorescence (AID 1120).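 Note: probe is a biotin-tagged antibody raised against NOTCH3 rather than NOTCH3 protein; score merges spot fluorescence near 667 nm with spot signal to noise.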 As to conditions: higher = more signal.
Test [3] in a line: small-molecule binders of probe aNOTCH2, primary screen, biochemical, small-molecule microarray, 635/667 nm fluorescence (AID 1121).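 Note: score merges feature fluorescence read at 667 nm with its signal to noise.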 The following applies: higher = more signal.
The target of test [4] is Carbonic anhydrase 2 (Homo sapiens) (UniProt P00918). The experiment in a line: CAII small-molecule binders, profiling panel, biochemical, small-molecule microarray, Alexa647-labelled CAII (AID 1122). As to conditions: CAII-A647 binding fluorescence, higher = more signal.
Test [5] in a line: COS7 lysate on small-molecule microarray, probe aHis, 635 nm (AID 1123).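 Note: z-score combines 667nm fluorescence intensity with signal-to-noise per printed compound spot.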 As to conditions: COS7 cell lysate, fluorescence, higher = more signal.
Test [6] is described as follows: compound binding in COS7 lysate, probe aLAP1, primary screen, cell lysate, small-molecule microarray (AID 1124).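 Note: lysate comes from COS7 cells expressing LAP1 and is applied at 0.3 µg/mL; score merges spot fluorescence near 667 nm with signal-to-noise over triplicate slides.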 As to conditions: probe aLAP1, fluorescence, higher = more signal.
In the next test the test system is Sam68 (KHDRBS1). The experiment in a line: Sam68 small-molecule binders, primary screen, biochemical, small-molecule microarray, 635 nm fluorescence (AID 1125).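 Note: score merges 667 nm channel intensity with signal to noise over triplicate slides.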 As to conditions: small-molecule microarray binding, higher = more signal.
For test [7], the system named is Chordin-like protein 2 (CHRDL2). The test can be described thus: CHRDL2 small-molecule binders, primary screen, biochemical, small-molecule microarray, 635 nm fluorescence (AID 1126).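 Note: printed compound slides probed with Chrdl2 protein at 4 µg/mL for 1 h at 4 C; score merges 667 nm emission intensity with signal to noise over three replicate slides.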 The following applies: small-molecule microarray binding, fluorescence 635 nm; higher = more signal.
Test [8] has as its target Concanavalin-A (Canavalia ensiformis) (UniProt P02866). The test can be described thus: ConA small-molecule binders, primary screen, artefact control for SMM control protein annotation, biochemical, small-molecule microarray, Alexa647 label, 635 nm (AID 1127).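 Note: z combines 667 nm emission intensity with signal-to-noise across three replicate slides.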 As to conditions: ConA-A647 binding fluorescence, higher = more signal.
The nature of test [9]: anti-His antibody binders, primary screen, artefact control for SMM control protein annotation, biochemical, small-molecule microarray, 635 nm fluorescence (AID 1128).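 Note: score merges feature fluorescence with signal-to-noise for each printed compound spot.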 The following applies: anti-His Alexa647 antibody binding, higher = more signal.
For test [10], the system named is Human papillomavirus type 1a E7 protein (residues 1-88). The test can be described thus: HPV1a E7 small-molecule binders, primary screen, biochemical, small-molecule microarray, residues 1-88, 635 nm (AID 1129). As to conditions: small-molecule microarray binding, fluorescence 635 nm; higher = more signal.
The target of test [11] is Focal adhesion kinase 1 (Homo sapiens) (UniProt Q05397). The experiment in a line: small-molecule microarray binders of FAK, primary screen, biochemical, 635/667 nm fluorescence, BSA, DTT (AID 1130).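 Note: composite of spot emission at 667 nm and signal to noise over triplicate slides.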 The following applies: PTK2 binding, 635 nm fluorescence, higher = more signal.
For test [12], the system named is Fibrinogen (Alexa647-labelled). The test can be described thus: fibrinogen binders on compound microarrays, profiling panel, artefact control for SMM control-protein annotation, biochemical, small-molecule microarray, 635/667 nm fluorescence (AID 1131).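 Note: z-score merges 667 nm fluorescence with per-spot signal-to-noise over triplicate slides.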 The following applies: fibrinogen-A647 binding fluorescence, higher = more signal.
Test [13] concerns the target Follistatin (Homo sapiens) (UniProt P19883). The test can be described thus: follistatin binders on small-molecule microarrays, primary screen, biochemical, small-molecule microarray, 635/667 nm fluorescence (AID 1132). The following applies: FST binding, 635 nm fluorescence, higher = more signal.
Test [14] addresses Fibroblast growth factor 2 (Homo sapiens) (UniProt P09038). The experiment in a line: FGF2 binders on small-molecule microarrays, primary screen, biochemical, small-molecule microarray, 635/667 nm fluorescence (AID 1133). The following applies: small-molecule microarray binding, FGF2, fluorescence 635/667; higher = more signal.
Test [15] can be described thus: mitochondrial membrane potential change in A549 cells, profiling panel, cell-based, JC-1 fluorescence, basal, 24 h, 100 nL (AID 1138).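 Note: A549 lung adenocarcinoma cells under basal conditions with no added stimulus; test concentration not given here.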 The following applies: higher = more signal.
The next test has as its system Lefty1. The test can be described thus: Lefty1 binders on small-molecule microarrays, primary screen, biochemical, small-molecule microarray, 635/667 nm fluorescence (AID 1139). The following applies: small-molecule microarray binding, fluorescence 635/667; higher = more signal.
The test system of test [16] is wheat germ agglutinin (Triticum aestivum), Alexa647-labelled. The test can be described thus: wheat germ agglutinin binders on compound microarrays, profiling panel, artefact control for SMM control-protein annotation, biochemical, small-molecule microarray, 635/667 nm fluorescence (AID 1140).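 Note: score merges 667 nm feature emission with signal to noise over triplicate slides.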 As to conditions: WGA-A647 binding, 635 nm fluorescence, higher = more signal.

The target in test [17] is Luciferin 4-monooxygenase (Photinus pyralis) (UniProt P08659). The test can be described thus: firefly luciferase enzyme inhibitors, primary screen, biochemical, luminescence, purified enzyme, 2006 set (AID 1141).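 Note: cell-free assay with purified firefly luciferase at 100 ng per well in PBS; test concentration not given here.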 The following applies: SteadyGlo luminescence, 30 min, higher = more signal, called active from +8 up or from −8 down.

Activity calls are given as the source filed them.

Sequence of Concanavalin-A (Canavalia ensiformis) (P02866 whole entry, looked up): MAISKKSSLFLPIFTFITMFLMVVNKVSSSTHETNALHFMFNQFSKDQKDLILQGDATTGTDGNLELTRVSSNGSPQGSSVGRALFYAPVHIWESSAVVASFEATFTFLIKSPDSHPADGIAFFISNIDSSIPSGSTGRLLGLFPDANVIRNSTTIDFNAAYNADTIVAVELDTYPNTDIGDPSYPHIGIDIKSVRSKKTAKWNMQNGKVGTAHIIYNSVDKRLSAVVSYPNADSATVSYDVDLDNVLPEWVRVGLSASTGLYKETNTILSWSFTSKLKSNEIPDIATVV
Sequence of Fibroblast growth factor 2 (Homo sapiens) (P09038 whole entry, looked up): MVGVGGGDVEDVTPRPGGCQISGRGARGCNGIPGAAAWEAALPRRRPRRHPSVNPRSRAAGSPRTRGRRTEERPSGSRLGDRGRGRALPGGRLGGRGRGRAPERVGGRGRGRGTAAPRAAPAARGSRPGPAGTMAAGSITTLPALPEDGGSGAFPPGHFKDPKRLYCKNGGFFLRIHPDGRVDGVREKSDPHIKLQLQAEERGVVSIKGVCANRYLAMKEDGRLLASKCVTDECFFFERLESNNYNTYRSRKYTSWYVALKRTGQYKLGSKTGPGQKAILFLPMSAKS
Sequence of Focal adhesion kinase 1 (Homo sapiens) (Q05397 whole entry, looked up): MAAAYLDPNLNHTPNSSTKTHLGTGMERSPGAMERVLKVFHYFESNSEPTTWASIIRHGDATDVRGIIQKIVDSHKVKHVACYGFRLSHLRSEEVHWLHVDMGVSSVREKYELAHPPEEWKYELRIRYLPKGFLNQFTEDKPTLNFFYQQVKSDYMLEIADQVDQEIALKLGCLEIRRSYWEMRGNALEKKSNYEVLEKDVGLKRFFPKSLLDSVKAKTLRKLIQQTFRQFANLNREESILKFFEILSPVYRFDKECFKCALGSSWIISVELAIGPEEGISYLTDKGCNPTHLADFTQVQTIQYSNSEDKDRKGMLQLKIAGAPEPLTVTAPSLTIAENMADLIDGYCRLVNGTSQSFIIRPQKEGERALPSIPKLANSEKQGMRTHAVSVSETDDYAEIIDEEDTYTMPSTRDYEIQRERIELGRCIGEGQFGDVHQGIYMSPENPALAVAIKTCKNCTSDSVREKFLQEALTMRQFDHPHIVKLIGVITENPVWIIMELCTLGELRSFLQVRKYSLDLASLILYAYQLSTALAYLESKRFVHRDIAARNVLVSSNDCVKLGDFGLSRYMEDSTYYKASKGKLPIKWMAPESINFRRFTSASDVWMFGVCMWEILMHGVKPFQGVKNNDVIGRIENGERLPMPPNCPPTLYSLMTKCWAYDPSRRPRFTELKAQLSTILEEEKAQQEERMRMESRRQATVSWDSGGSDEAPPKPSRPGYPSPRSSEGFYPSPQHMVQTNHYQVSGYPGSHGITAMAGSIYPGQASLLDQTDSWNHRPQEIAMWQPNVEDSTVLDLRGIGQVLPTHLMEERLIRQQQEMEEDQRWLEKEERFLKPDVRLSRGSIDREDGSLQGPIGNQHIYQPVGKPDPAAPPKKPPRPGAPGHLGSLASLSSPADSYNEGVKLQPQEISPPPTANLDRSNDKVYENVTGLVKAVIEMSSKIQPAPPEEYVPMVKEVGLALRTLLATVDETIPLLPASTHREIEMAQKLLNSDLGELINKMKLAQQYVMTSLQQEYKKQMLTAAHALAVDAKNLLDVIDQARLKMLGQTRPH
Sequence of Follistatin (Homo sapiens) (P19883 whole entry, looked up): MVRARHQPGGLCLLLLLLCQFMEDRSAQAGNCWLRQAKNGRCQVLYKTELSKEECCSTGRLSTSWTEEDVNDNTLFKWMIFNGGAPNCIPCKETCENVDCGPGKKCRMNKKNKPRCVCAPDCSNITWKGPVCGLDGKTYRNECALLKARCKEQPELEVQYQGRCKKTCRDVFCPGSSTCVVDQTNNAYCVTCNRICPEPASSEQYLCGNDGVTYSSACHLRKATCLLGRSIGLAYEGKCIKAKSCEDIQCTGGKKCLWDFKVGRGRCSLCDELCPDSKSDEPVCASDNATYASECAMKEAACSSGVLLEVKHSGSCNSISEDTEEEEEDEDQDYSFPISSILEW
Sequence of Luciferin 4-monooxygenase (Photinus pyralis) (P08659 whole entry, looked up): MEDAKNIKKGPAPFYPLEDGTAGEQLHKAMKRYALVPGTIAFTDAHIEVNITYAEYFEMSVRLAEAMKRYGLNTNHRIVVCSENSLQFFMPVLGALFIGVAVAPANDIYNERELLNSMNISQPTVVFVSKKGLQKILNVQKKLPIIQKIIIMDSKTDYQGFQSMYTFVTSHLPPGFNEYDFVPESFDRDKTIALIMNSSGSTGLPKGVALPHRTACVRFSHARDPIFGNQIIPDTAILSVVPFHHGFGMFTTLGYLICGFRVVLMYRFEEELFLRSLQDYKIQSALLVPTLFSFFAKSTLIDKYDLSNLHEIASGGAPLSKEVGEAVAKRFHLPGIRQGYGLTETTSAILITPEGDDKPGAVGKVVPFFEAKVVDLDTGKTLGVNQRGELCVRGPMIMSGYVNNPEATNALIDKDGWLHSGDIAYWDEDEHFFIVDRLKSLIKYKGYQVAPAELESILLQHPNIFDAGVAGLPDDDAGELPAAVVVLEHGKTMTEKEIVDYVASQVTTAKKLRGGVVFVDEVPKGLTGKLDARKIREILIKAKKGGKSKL
Sequence of Albumin (Bos taurus) (P02769 whole entry, looked up): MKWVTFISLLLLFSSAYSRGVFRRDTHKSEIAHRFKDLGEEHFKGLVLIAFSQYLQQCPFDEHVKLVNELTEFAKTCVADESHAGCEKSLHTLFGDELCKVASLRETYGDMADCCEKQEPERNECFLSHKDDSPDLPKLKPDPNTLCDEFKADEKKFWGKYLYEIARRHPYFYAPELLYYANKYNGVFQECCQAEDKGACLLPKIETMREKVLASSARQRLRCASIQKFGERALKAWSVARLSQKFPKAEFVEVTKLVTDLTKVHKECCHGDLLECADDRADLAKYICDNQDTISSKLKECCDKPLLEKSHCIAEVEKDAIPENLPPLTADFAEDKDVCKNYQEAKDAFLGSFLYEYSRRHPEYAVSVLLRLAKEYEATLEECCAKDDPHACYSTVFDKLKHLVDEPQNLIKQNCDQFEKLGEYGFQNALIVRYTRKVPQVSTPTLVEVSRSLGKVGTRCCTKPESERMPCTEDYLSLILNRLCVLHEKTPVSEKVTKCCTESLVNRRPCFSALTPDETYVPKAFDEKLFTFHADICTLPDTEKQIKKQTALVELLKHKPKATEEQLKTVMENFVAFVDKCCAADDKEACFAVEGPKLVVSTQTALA

In the case of `CCOC(=O)[C@H](Cc1ccccc1)NC(=O)CCC1CC(OC(=O)NCc2ccc3c(c2)OCO3)CC2(CCCC(COC(=O)NCC3CCCCC3)O2)O1` (stereo not given in full), the composite z-score with Albumin (Bos taurus) is 0.276; in [2], 0.0525; in test [3] it was -0.0891; in test [4], 0.579; in [5] it was 0.575; in test [6], -0.243. Besides, the composite z-score amounted to 1.3 in the test with Sam68 (KHDRBS1); 0.799 in test [7]; 1.06 in [8]; 0.273 in [9]; 1.18 in test [10]; 0.188 in [11]. Further, the composite z-score stood at 0.91 in [12]; 0.904 in test [13]; 0.48 in test [14]; 0.876 in the test on Lefty1; 0.206 in test [16]. In addition, the composite Z-score in [1] is 0.236 (inactive). Further, the z-score is 0.491 in test [15] and 0.986 (inactive) in [17].

For the compound `CCOC(=O)CCN1C(=O)[C@H]2[C@H]3[C@H](O)[C@H](O)CC(=O)[C@H]3CC[C@H]2C1=O`, the composite z-score with Albumin (Bos taurus) was 0.132; in [2] it was 0.0282; in test [3], -0.0986; in test [4], -0.214; in [5], 0.197; in test [6], -0.386. For the same compound, the composite z-score was 0.321 in the test with Sam68 (KHDRBS1); 0.454 in [7]; 0.528 in test [8]; 0.683 in test [9]; 0.676 in test [10]; -0.186 in test [11]. For the same compound, the composite z-score turned out to be 0.29 in [12]; 0.369 in test [13]; 0.364 in test [14]; 0.413 in the test on Lefty1; 0.125 in test [16]. Moreover, the composite Z-score in [1] is 0.466 (inactive). Further, the z-score is -0.648 in [15] and 0.524 (inactive) in test [17].

Consider `COCCCNC(=O)[C@@]1(C)c2ccccc2C(=O)N(Cc2ccc(OC(F)(F)F)cc2)[C@H]1c1ccc(CO)cc1`, for which the composite z-score was -0.881 with Albumin (Bos taurus); -0.271 in test [2]; -0.0836 in test [3]; 0.174 in test [4]; 0.125 in test [5]; 0.884 in test [6]. The composite z-score in the test with Sam68 (KHDRBS1) was -1.22; in test [7] it was -0.654; in [8], -0.836; in test [9], -0.95; in test [10], -1.52; in [11] it was -0.253. The composite z-score in test [12] is -1.75; in [13] it was -0.0328; in [14], -0.553; with Lefty1, -1.02; in [16] it was -1.18. In [1], the composite Z-score was -0.17 (inactive). The z-score was 0.332 in [15] and -0.159 (inactive) in test [17].

For the compound `O=C1c2ccccc2[C@@]2(Cc3ccccc3N(C3CC3)C2=O)[C@H](c2ccc(CO)cc2)N1Cc1ccccc1C(F)(F)F`, the composite z-score in the test with Albumin (Bos taurus) was -0.259; in test [2], 0.062; in test [3], -0.0248; in test [4] it was 0.82; in test [5], -0.0061; in [6], 0.439. For the same compound, the composite z-score is 0.219 in the test with Sam68 (KHDRBS1); -0.338 in test [7]; -0.657 in test [8]; 0.534 in test [9]; -0.453 in test [10]; 0.13 in [11]. The composite z-score in test [12] is -1.41; in test [13], -1.41; in test [14], -1.09; with Lefty1, -1.32; in test [16], 0.286. Moreover, the composite Z-score in [1] was -0.174 (inactive). The z-score in test [15] was -0.511; in [17], 0.62 (inactive).

On to `COCCOC(=O)N1C(=O)[C@@]2(c3cc(C#Cc4ccc(OC)cc4)ccc31)[C@H](C(=O)N1CCN(c3ncccn3)CC1)[C@H]1C(=O)O[C@H](c3ccccc3)[C@H](c3ccccc3)N1[C@@H]2c1ccc(OCCO)cc1`, for which the composite z-score with Albumin (Bos taurus) is -0.447; in [2], 0.311; in [3], 0.0966; in test [4] it was 0.31; in [5] it was 1.1; in test [6], 0.634. For the same compound, the composite z-score with Sam68 (KHDRBS1) came to 0.556; in test [7] it was 0.792; in test [8] it was 1.08; in test [9], 0.233; in test [10] it was 0.202; in test [11] it was 0.253. The composite z-score in [12] amounted to 0.274; in [13], 1.26; in [14], 1.06; with Lefty1 it was 0.786; in [16] it was 0.769. For the same compound, the composite Z-score in test [1] was 0.549 (inactive). For the same compound, the z-score in [15] is -1.15; in [17] it was -0.411 (inactive).
